According to PubChem BioAssay:
Activity calls are given as the source filed them.

What was measured:
[1] = system: Plasmodium falciparum Sir2 (PF13_0152, Sir2A); assay: pfSir2 binders on small-molecule microarrays, primary screen, biochemical, small-molecule microarray, 635 nm fluorescence (AID 1098); conditions: small-molecule microarray binding, fluorescence 635 nm; higher = more signal;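 also: score merges spot fluorescence intensity with its signal-to-noise ratio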
[2] = small-molecule microarray binders of probe aDKK1, primary screen, biochemical, biotinylated probe, 635/667 nm fluorescence (AID 1099); conditions: higher = more signal;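 also: score merges 667nm spot fluorescence with signal to noise across triplicate slides; reference of the scale not given here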
[3] = small-molecule microarray binders of probe aCHRDL2, primary screen, biochemical, biotinylated probe, 635/667 nm fluorescence (AID 1100); conditions: higher = more signal
[4] = splicing luciferase reporter signal modulators, primary screen, spliceosome inhibition project, cell-based, HEK293, splice +/- reporter (AID 1101); conditions: luminescence, 24 h, higher = more signal, called active from +8 up or from −8 down;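 also: HEK293 cells carrying a splicing-competent luciferase reporter gene; test concentration not given here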
[5] = biological target: Fibroblast growth factor 10 (Homo sapiens) (UniProt O15520); assay: FGF10 binders on small-molecule microarrays, primary screen, biochemical, small-molecule microarray, 635 nm fluorescence (AID 1102); conditions: FGF10 binding, fluorescence 635 nm, higher = more signal
[6] = system: glycogen synthase kinase-3 (GSK3A per assay name; protocol says GSK3B); assay: GSK3 binders on small-molecule microarrays, primary screen, biochemical, small-molecule microarray, 635 nm fluorescence, GSK3A (AID 1103); conditions: small-molecule microarray binding, fluorescence 635 nm; higher = more signal; also: the record names both GSK3A and GSK3B
[7] = biological target: Epidermal growth factor receptor (Homo sapiens) (UniProt P00533); assay: EGFR binders on small-molecule microarrays, primary screen, biochemical, small-molecule microarray, 635 nm fluorescence (AID 1104); conditions: EGFR binding, higher = more signal;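 also: score merges 667 nm emission intensity with spot signal to noise over triplicate slides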
[8] = biological target: Follistatin-related protein 3 (Homo sapiens) (UniProt O95633); assay: FSTL3 binders on small-molecule microarrays, primary screen, biochemical, small-molecule microarray, 635 nm fluorescence (AID 1105); conditions: FSTL3 binding, higher = more signal;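 also: score merges emission near 667 nm and signal to noise per printed spot across three slides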
[9] = biological target: Dickkopf-related protein 1 (Homo sapiens) (UniProt O94907); assay: DKK1 binders on small-molecule microarrays, primary screen, biochemical, small-molecule microarray, 635 nm fluorescence scan (AID 1106); conditions: DKK1 binding, higher = more signal;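 also: score merges emission near 667 nm with signal to noise over three replicate slides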
[10] = system: Inhibin beta A chain (activin A); assay: INHBA (activin A) binders on microarrays, primary screen, biochemical, small-molecule microarray, 635 nm fluorescence scan (AID 1107); conditions: small-molecule microarray binding, higher = more signal;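 also: mouse activin A protein probed at 4.33 µg/mL on printed slides; score merges bound-protein fluorescence near 667 nm with spot signal-to-noise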

Epidermal growth factor receptor (Homo sapiens), sequence (P00533 whole entry, looked up): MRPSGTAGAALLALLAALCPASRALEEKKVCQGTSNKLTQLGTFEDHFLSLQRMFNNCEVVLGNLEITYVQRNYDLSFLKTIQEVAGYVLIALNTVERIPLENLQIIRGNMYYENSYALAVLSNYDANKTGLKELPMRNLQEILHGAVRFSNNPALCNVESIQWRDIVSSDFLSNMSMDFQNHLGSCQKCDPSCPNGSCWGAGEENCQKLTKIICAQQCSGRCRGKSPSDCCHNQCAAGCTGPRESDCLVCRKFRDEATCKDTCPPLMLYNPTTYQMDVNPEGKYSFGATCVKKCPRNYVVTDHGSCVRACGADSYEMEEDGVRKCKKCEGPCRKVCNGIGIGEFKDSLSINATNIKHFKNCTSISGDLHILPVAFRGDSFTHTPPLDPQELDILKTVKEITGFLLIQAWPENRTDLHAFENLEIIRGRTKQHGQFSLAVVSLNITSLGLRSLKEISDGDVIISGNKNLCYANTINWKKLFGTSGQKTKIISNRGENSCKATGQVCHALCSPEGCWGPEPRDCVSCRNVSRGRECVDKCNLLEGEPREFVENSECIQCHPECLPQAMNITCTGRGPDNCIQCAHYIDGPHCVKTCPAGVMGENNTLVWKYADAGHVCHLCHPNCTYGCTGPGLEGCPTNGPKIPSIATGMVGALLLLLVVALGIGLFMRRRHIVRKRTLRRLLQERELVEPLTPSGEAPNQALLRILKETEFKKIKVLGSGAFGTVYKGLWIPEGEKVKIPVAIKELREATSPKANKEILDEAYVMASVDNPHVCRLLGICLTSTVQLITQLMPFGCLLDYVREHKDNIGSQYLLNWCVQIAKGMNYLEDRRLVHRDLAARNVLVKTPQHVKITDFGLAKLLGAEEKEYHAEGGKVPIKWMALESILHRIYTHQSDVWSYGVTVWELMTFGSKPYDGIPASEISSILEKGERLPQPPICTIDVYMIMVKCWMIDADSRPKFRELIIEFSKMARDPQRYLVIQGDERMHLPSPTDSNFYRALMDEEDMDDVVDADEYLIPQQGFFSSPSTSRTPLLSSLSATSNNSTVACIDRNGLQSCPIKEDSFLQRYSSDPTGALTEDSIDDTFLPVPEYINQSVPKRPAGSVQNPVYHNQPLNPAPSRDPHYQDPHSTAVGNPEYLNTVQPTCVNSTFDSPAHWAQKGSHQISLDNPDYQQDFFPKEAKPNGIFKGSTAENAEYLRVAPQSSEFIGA
Dickkopf-related protein 1 (Homo sapiens), sequence (O94907 whole entry, looked up): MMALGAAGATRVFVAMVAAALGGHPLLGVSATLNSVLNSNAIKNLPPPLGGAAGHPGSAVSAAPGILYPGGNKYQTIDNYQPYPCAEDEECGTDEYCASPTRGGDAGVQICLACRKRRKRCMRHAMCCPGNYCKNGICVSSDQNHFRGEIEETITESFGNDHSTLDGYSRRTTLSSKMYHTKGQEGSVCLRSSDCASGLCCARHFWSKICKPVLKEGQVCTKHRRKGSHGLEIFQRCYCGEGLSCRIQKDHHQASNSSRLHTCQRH
Fibroblast growth factor 10 (Homo sapiens), sequence (O15520 whole entry, looked up): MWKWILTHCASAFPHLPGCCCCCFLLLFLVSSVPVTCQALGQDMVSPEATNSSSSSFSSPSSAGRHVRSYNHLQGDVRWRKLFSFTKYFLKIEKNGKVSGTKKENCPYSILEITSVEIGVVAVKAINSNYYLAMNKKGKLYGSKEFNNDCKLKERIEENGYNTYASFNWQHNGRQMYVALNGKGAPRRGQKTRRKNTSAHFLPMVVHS
Follistatin-related protein 3 (Homo sapiens), sequence (O95633 whole entry, looked up): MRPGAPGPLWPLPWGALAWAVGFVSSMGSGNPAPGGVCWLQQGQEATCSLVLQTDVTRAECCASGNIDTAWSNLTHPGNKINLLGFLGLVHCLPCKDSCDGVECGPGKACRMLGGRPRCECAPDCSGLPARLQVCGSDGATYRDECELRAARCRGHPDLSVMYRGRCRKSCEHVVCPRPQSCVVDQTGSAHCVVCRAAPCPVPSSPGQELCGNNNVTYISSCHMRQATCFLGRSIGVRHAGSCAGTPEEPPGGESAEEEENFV

SMILES | composite z-score [1] | composite z-score [2] | composite z-score [3] | z-score [4] | composite z-score [5] | composite z-score [6] | composite z-score [7] | composite z-score [8] | composite z-score [9] | composite z-score [10]
CC(C)C[C@@H]1NC(=O)[C@H]2C[C@@H](C(=O)O)[C@@H](c3ccc(O)cc3)N2C1=O | 1.08 | 0.717 | 0.171 | -0.0559 (inactive) | 0.0112 | 0.141 | -0.284 | 0.0204 | 0.63 | 1.05
CO[C@H]1COC(=O)[C@H](C)COC(=O)CC=C[C@@H](C)[C@H](OC)COC(=O)CC=C[C@@H]1C | 0.864 | -0.466 | -1.28 | 0.0172 (inactive) | 0.207 | 0.432 | 1.47 | 1.32 | 1.02 | 1.28
Cc1cc(C)c(-c2cc([C@H](C)ON=C3[C@H]4CCn5c(=O)n(-c6ccccc6)c(=O)n5[C@H]4[C@H](O)[C@@H]4O[C@H]34)on2)c(C)c1 | 0.167 | -0.255 | -0.48 | 2.01 (inactive) | 0.501 | 0.253 | 0.377 | 0.801 | 0.88 | -0.0289
CCc1cc2c(nc1CC)CCN(CCC(C)=NO[C@@H](C)c1cc(-c3c(C)cc(C)cc3C)no1)C2 | 0.856 | -0.227 | -0.286 | -0.596 (inactive) | -0.328 | -0.562 | -0.408 | -0.473 | -0.107 | 0.711
CCN1C(=O)[C@H]2[C@H]3[C@H](O)[C@H](O)CC(=NOC[C@@H](C)[C@H](OCc4ccccc4)C(C)C)[C@@H]3CC[C@H]2C1=O | 1.16 | -0.035 | -0.171 | 0.879 (inactive) | 0.405 | 0.254 | 0.108 | 0.284 | 0.132 | 0.359
CCN1C(=O)[C@H]2[C@H]3[C@H](O)[C@H](O)CC(=NOCc4ccccc4)[C@H]3CC[C@H]2C1=O | 0.18 | -0.237 | -0.278 | 0.462 (inactive) | 0.47 | 0.0166 | 0.0741 | -0.257 | 0.132 | -0.114
COc1ccc(O[C@H]2C=C[C@@H](c3ccccc3)O[C@@H]2COC(=O)CCC(C)=NOC(C)CN2CCCCc3nc(C)c(C)cc32)cc1 (stereo not given in full) | 1.42 | -0.0789 | 0.208 | -0.665 (inactive) | -0.154 | -0.86 | -0.457 | -0.106 | -0.0649 | 1.36
C#CCCCON=C1C[C@@H](O)[C@@H](O)[C@@H]2[C@@H]3C(=O)N(c4cccc(Oc5ccccc5)c4)C(=O)[C@@H]3CC[C@@H]12 | 0.632 | -0.178 | 0.0505 | -0.417 (inactive) | 0.985 | 0.548 | 0.213 | 0.802 | -0.0498 | -0.211
COC(=O)[C@@]1(Cc2ccc(F)cc2)[C@@H]2C(=CC(=O)[C@H]2CC(=O)C(=O)N(C)C)CN1C(=O)c1ccccc1 | 0.346 | 1.31 | 0.921 | -1.17 (inactive) | 0.625 | 1.29 | -0.0946 | 1.06 | -0.251 | 0.637
CCOC(=O)CCN1C(=O)[C@H]2[C@H]3[C@H](O)[C@H](O)CC(=NOCc4ccccc4)[C@@H]3CC[C@H]2C1=O | 0.174 | -0.206 | -0.608 | 0.0671 (inactive) | 0.526 | 0.597 | 0.641 | 0.749 | 0.4 | 0.0727
Cc1ccc(S[C@]2(C(=O)O)CC(=O)N(Cc3ccccc3)[C@@H]2c2ccc(CO)cc2I)cc1 | 1.17 | -0.0401 | 0.894 | -0.982 (inactive) | -0.406 | -0.0099 | -0.814 | -0.417 | -0.776 | 0.84
O=C1[C@H]2[C@H]3[C@H](O)[C@H](O)CC(=NO[C@@H]4O[C@H](CO)[C@@H](O)[C@H](O)[C@H]4O)[C@@H]3CC[C@H]2C(=O)N1Cc1ccccc1 | 0.133 | -0.195 | -0.269 | -0.847 (inactive) | 0.503 | -0.817 | 0.331 | -0.0746 | -0.0034 | -1.43
CC(C)=CCCC(C)=CCON=C1C[C@@H](O)[C@@H](O)[C@@H]2[C@@H]3C(=O)N(C[C@@H]4CCCO4)C(=O)[C@@H]3CC[C@@H]12 | 0.998 | -0.364 | -0.753 | 0.363 (inactive) | 1.33 | 1.29 | 1.15 | 1.37 | 1.37 | 1.52
C[C@@H]1C=CCC(=O)OC[C@H](C)C(=O)N2CCC[C@H]2C(=O)OC1 | 1.12 | -0.457 | -0.769 | -0.479 (inactive) | 0.825 | 1.21 | 1.26 | 0.829 | 2.21 | -1.04
COCCOC(=O)N1C(=O)[C@@]2(c3cc(C#CCNC(N)=O)ccc31)[C@H](c1ccccc1OCCO)N1[C@H](c3ccccc3)[C@H](c3ccccc3)OC(=O)[C@H]1[C@@H]2C(=O)N1CCN(c2ncccn2)CC1 | 1.61 | 0.376 | 0.702 | -0.099 (inactive) | 1.15 | 0.375 | 0.315 | 0.623 | 0.0239 | 1.35
COc1ccc([Si](C)(C)[C@@H]2[C@@H](CCO)O[C@]3(C(=O)N(Cc4ccc(NC(C)=O)cc4)c4ccccc43)[C@H]2C)cc1 | 1.23 | -0.173 | 0.0018 | -2.27 (inactive) | 0.779 | 1.28 | 1.28 | 0.951 | -0.0026 | 0.387
CC(C)CN1CCc2nc(-c3ccccc3)c3c(c2CC1)CO[C@@H](C)C3 | -0.232 | 0.256 | -0.469 | 0.00565 (inactive) | 0.515 | 0.123 | 0.471 | 0.202 | 0.718 | 0.157
